# Assay results as given in PubChem BioAssay (EPA / NIEHS).
# The source made the active and inactive calls. How the source made its calls: active means hit-call score of the fitted dose curve at least 0.9, where 1 is the maximum; inactive means score below 0.9.
# Key:
# [1] = read-out: Cyclin Dependent Kinase Inhibitor 1A (CDKN1A), CDKN1A (gene 1026); test: LTEA_HepaRG_CDKN1A: Life Technologies and Expression Analysis (LTEA) Assay for Cyclin Dependent Kinase Inhibitor 1A (CDKN1A) using HepaRG (AID 2283450); settings: mRNA level, 48 h; actives raise or lower the signal
# How it was run: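 Differentiated human HepaRG cells, pre-cultured 48 h, were exposed in duplicate for 48 h in serum-free induction medium to eight half-log concentrations up to 100 uM (0.5% DMSO). CDKN1A mRNA was measured by qRT-PCR, normalized to ACTB/GAPDH/POLR2A, bidirectionally fitted versus DMSO.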
# [2] = read-out: Cyclin D1 (CCND1), CCND1 (gene 595); test: LTEA_HepaRG_CCND1: Life Technologies and Expression Analysis (LTEA) Assay for Cyclin D1 (CCND1) using HepaRG (AID 2283451); settings: mRNA level, 48 h; actives raise or lower the signal;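 on AC50: TaqMan qRT-PCR transcript level normalised to ACTB GAPDH and POLR2A housekeeping genes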
# How it was run: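 Differentiated human HepaRG cells in serum-free induction medium were exposed 48 h to eight half-log concentrations up to 100 uM in 0.5% DMSO; mRNA quantified by TaqMan qRT-PCR, normalized to ACTB, GAPDH, POLR2A, fitted bidirectionally versus DMSO.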
# [3] = read-out: catalase (CAT), CAT (gene 847); test: LTEA_HepaRG_CAT: Life Technologies and Expression Analysis (LTEA) Assay for catalase (CAT) using HepaRG (AID 2283452); settings: mRNA level, 48 h; actives raise or lower the signal;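 on AC50: TaqMan qRT-PCR signal normalized to ACTB GAPDH and POLR2A housekeeping genes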
# How it was run: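 Differentiated HepaRG cells in serum-free induction medium were dosed 48 h in duplicate, eight half-log concentrations from 100 uM in 0.5% DMSO. Transcript measured by TaqMan qRT-PCR, normalised to ACTB/GAPDH/POLR2A, fitted bidirectionally against DMSO.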
# [4] = read-out: CFLAR gene, CFLAR (gene 8837); test: LTEA_HepaRG_CFLAR: Life Technologies and Expression Analysis (LTEA) Assay for CFLAR gene using HepaRG (AID 2283455); settings: mRNA level, 48 h; actives raise or lower the signal
# How it was run: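 Gain- or loss-of-signal changes in CFLAR transcript were fitted bidirectionally relative to 0.5% DMSO. Cells (HepaRG, duplicate wells) were dosed for 48 h across eight half-log concentrations topping at 100 uM; quantitation by TaqMan qRT-PCR.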
# [5] = read-out: Forkhead box O1 (FOXO1), FOXO1 (gene 2308); test: LTEA_HepaRG_FOXO1: Life Technologies and Expression Analysis (LTEA) Assay for Forkhead box O1 (FOXO1) using HepaRG (AID 2283456); settings: mRNA level, 48 h; actives raise or lower the signal
# How it was run: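 Using one lot of HepaRG hepatic cells kept in 0.5% DMSO, the team applied test chemicals in duplicate, half-log dilutions from 100 uM, for 48 h. Expression, normalised to ACTB/GAPDH/POLR2A, was compared with vehicle in either direction.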
# [6] = read-out: growth arrest and DNA damage 45 (GADD45A), GADD45A (gene 1647); test: LTEA_HepaRG_GADD45A: Life Technologies and Expression Analysis (LTEA) Assay for growth arrest and DNA damage 45 (GADD45A) using HepaRG (AID 2283458); settings: mRNA level, 48 h; actives raise or lower the signal
# How it was run: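 Eight-point concentration-response in HepaRG cells: 48 h chemical exposure, 0.5% DMSO vehicle, top dose 100 uM. Normalized qRT-PCR mRNA readout with bidirectional fitting relative to DMSO.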
# [7] = read-out: Forkhead box O3 (FOXO3), FOXO3 (gene 2309); test: LTEA_HepaRG_FOXO3: Life Technologies and Expression Analysis (LTEA) Assay for Forkhead box O3 (FOXO3) using HepaRG (AID 2283459); settings: mRNA level, 48 h; actives raise or lower the signal
# How it was run: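 Gene-expression endpoint: FOXO3 transcript level by qRT-PCR in HepaRG cultures treated 48 h with chemicals up to 100 uM (half-log, 0.5% DMSO vehicle).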
# [8] = read-out: growth arrest and DNA damage 45 (GADD45B), GADD45B (gene 4616); test: LTEA_HepaRG_GADD45B: Life Technologies and Expression Analysis (LTEA) Assay for growth arrest and DNA damage 45 (GADD45B) using HepaRG (AID 2283461); settings: mRNA level, 48 h; actives raise or lower the signal
# How it was run: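 Differentiated HepaRG cells, plated 48 h then switched to serum-free induction medium, were exposed 48 h in duplicate to eight half-log concentrations from 100 uM in 0.5% DMSO; mRNA quantified by qRT-PCR, normalized to ACTB/GAPDH/POLR2A, bidirectional fit versus DMSO.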
# [9] = read-out: ABC Transporter (ABCC3), ABCC3 (gene 8714); test: LTEA_HepaRG_ABCC3: Life Technologies and Expression Analysis (LTEA) Assay for ABC Transporter (ABCC3) using HepaRG (AID 2283462); settings: mRNA level, 48 h; actives raise or lower the signal
# How it was run: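 HepaRG cells in serum-free induction medium were exposed for 48 h in duplicate to 8-point half-log concentrations topping at 100 uM in 0.5% DMSO. ABCC3 mRNA was measured by qRT-PCR normalized to ACTB, GAPDH and POLR2A, with bidirectional fitting versus DMSO.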
# [10] = CEETOX_H295R_TESTO: CeeTox H295R High-throughput Steroidogenesis Assay for Testosterone (TESTO) (AID 2283457); settings: actives raise or lower the signal;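 on AC50: cells exposed to chemicals for 48 h before medium collection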
# How it was run: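 H295R human adrenal cells in DMEM/F12 with ITS+ and Nu-Serum, exposed to chemicals for 48 h. Testosterone in medium measured by MTBE extraction, reverse-phase HPLC-MS/MS; bidirectional fit versus DMSO baseline. MTT viability checked in same wells.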
compound,measurement,setting,value
CN(C)C(=S)S,outcome,[1],inactive
same,outcome,[2],inactive
same,outcome,[3],inactive
same,outcome,[4],inactive
same,outcome,[5],inactive
same,outcome,[6],inactive
same,outcome,[7],inactive
same,outcome,[8],inactive
same,outcome,[9],inactive
CC(C)O.CC(C)O.OCCN(CCO)CCO.OCCN(CCO)CCO.[Ti],outcome,[1],inactive
same,outcome,[2],inactive
same,outcome,[3],inactive
same,outcome,[4],inactive
same,outcome,[5],inactive
same,outcome,[6],inactive
same,outcome,[7],inactive
same,outcome,[8],inactive
same,outcome,[9],inactive
CC(C)(C)c1ccccc1O,outcome,[1],inactive
same,outcome,[2],inactive
same,outcome,[3],inactive
same,outcome,[4],inactive
same,outcome,[5],inactive
same,outcome,[6],inactive
same,outcome,[7],inactive
same,outcome,[8],inactive
same,outcome,[9],inactive
N#Cc1cccnc1,outcome,[1],inactive
same,outcome,[2],inactive
same,outcome,[3],inactive
same,outcome,[4],inactive
same,outcome,[5],inactive
same,outcome,[6],inactive
same,outcome,[7],inactive
same,outcome,[8],inactive
same,outcome,[9],inactive
Clc1cccc(Cl)c1,outcome,[1],inactive
same,outcome,[2],inactive
same,outcome,[3],inactive
same,outcome,[4],inactive
same,outcome,[5],inactive
same,outcome,[6],inactive
same,outcome,[7],inactive
same,outcome,[8],inactive
same,outcome,[9],inactive
Clc1cccc(Cl)c1Cl,outcome,[1],inactive
same,outcome,[2],inactive
same,outcome,[3],inactive
same,outcome,[4],inactive
same,outcome,[5],inactive
same,outcome,[6],inactive
same,outcome,[7],inactive
same,outcome,[8],inactive
same,outcome,[9],inactive
O=C(O)C1(c2ccc3c(c2)OC[C@H](Cc2ccc(-c4ccccc4)cc2)[C@H]3O)CCCC1,AC50,[1],80.2 µM (active)
same,outcome,[2],inactive
same,AC50,[3],82 µM (active)
same,outcome,[4],inactive
same,AC50,[5],50 µM (active)
same,outcome,[6],inactive
same,outcome,[7],inactive
same,AC50,[8],86.9 µM (active)
same,AC50,[9],75.7 µM (active)
Oc1c(Cl)cc(Cl)cc1Cl,outcome,[1],inactive
same,outcome,[2],inactive
same,outcome,[3],inactive
same,outcome,[4],inactive
same,outcome,[5],inactive
same,outcome,[6],inactive
same,outcome,[7],inactive
same,outcome,[8],inactive
same,outcome,[9],inactive
Cc1ccccc1OP(=O)(Oc1ccccc1C)Oc1ccccc1C,outcome,[10],inactive
COc1ccccc1N,outcome,[1],inactive
same,outcome,[2],inactive
same,outcome,[3],inactive
same,outcome,[4],inactive
same,outcome,[5],inactive
same,outcome,[6],inactive
same,outcome,[7],inactive
same,outcome,[8],inactive
same,outcome,[9],inactive
O=S1OC[C@@H]2[C@H](CO1)[C@]1(Cl)C(Cl)=C(Cl)[C@@]2(Cl)C1(Cl)Cl (some centres undefined),AC50,[10],50 µM (active)
Oc1cc(Cl)c(Cl)cc1Cl,outcome,[1],inactive
same,outcome,[2],inactive
same,outcome,[3],inactive
same,outcome,[4],inactive
same,outcome,[5],inactive
same,outcome,[6],inactive
same,outcome,[8],inactive
same,outcome,[9],inactive
Cc1cc(C(C)(C)c2ccc(O)c(C)c2)ccc1O,AC50,[10],5 µM (active)
OCCN(CCO)CCO,outcome,[1],inactive
same,outcome,[2],inactive
same,outcome,[3],inactive
same,outcome,[4],inactive
same,outcome,[5],inactive
same,outcome,[6],inactive
same,outcome,[7],inactive
same,outcome,[8],inactive
same,outcome,[9],inactive
Cc1cc(C)cc(C)c1,outcome,[1],inactive
same,outcome,[2],inactive
same,outcome,[3],inactive
same,outcome,[4],inactive
same,outcome,[5],inactive
same,outcome,[6],inactive
same,outcome,[7],inactive
same,outcome,[8],inactive
same,outcome,[9],inactive
CCCCCCCCCCCCc1cccc(S(=O)(=O)O)c1,outcome,[1],inactive
same,AC50,[2],45 µM (active)
same,outcome,[3],inactive
same,outcome,[4],inactive
same,AC50,[5],16.1 µM (active)
same,outcome,[6],inactive
same,AC50,[7],45 µM (active)
same,outcome,[8],inactive
same,outcome,[9],inactive
O=C(N[C@H]1CN2CCC1CC2)c1ccc2c(c1)OCCO2,outcome,[1],inactive
same,outcome,[2],inactive
same,outcome,[3],inactive
same,outcome,[4],inactive
same,outcome,[5],inactive
same,outcome,[6],inactive
same,outcome,[7],inactive
same,outcome,[8],inactive
same,outcome,[9],inactive
OC(Cc1ccccc1Cl)(Cn1[nH]cnc1=S)C1(Cl)CC1 (centres undefined),outcome,[10],inactive
